Test results published in PubChem BioAssay (EPA / NIEHS).
“And” between values parts separate entries of the source, which are not always exact repeats. Identical values can stand only once. Some compounds were tested as several samples or in several runs, with calls that do not always agree. The source made the active and inactive calls. The calls were made as follows: active = hit-call score of the fitted dose curve at least 0.9, where 1 is the maximum; inactive = score below 0.9.

Key:
[1] = ATG_PXRE_CIS: Attagene CIS-FACTORIAL HepG2 Assay for human Pregnane X Receptor Element (PXRE) (AID 2282957); details: HepG2 Attagene CIS-FACTORIAL PXRE reporter, mRNA; actives raise or lower the signal
Method in brief: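 Bidirectional activity, baselined to DMSO, derived from reporter mRNA fluorescence (RT-PCR plus capillary electrophoresis) in HepG2 cells bearing cis-promoter reporter units, 24 h exposure.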

[2] = ATG_PPRE_CIS: Attagene CIS-FACTORIAL HepG2 Assay for human Peroxisome Proliferator-activated Response Element (PPRE) (AID 2282958); details: HepG2 PPRE cis-element reporter, Attagene transcription factor profiling; actives raise or lower the signal
Method in brief: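 In this cell-based multiplex, a PPRE cis element drives a reporter sequence in transiently transfected HepG2 cells. Following 24 h treatment, labeled cDNA amplicons are sized and quantified by capillary electrophoresis, with DMSO defining baseline.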

[3] = ATG_RORE_CIS: Attagene CIS-FACTORIAL HepG2 Assay for human RAR-related Orphan Receptor Element (RORE) (AID 2282959); details: HepG2 Attagene cis-factorial RORE reporter, mRNA; actives raise or lower the signal
Method in brief: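 Endogenous factor activity at a cis response element is read as reporter transcript levels in HepG2 cells, 24 h post-dose. Transcripts are quantified by RT-PCR with capillary electrophoresis, and data fitted in both directions against DMSO.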

[4] = ATG_Sox_CIS: Attagene CIS-FACTORIAL HepG2 Assay for human SRY-box transcription factor (SOX) (AID 2282960); details: HepG2 Attagene cis-factorial SOX reporter, mRNA; actives raise or lower the signal
Method in brief: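 Measures mRNA induction of a SOX1-associated reporter in HepG2 after 24 h dosing. Fluorescently labelled RT-PCR fragments are separated by capillary electrophoresis, and gain or loss relative to DMSO control is fitted.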

[5] = target: Transcription factor Sp1 (Homo sapiens) (UniProt P08047); test: ATG_Sp1_CIS: Attagene CIS-FACTORIAL HepG2 Assay for human Specificity Protein 1 (Sp1) (AID 2282961); details: HepG2 Sp1 cis-reporter transcription, actives raise or lower the signal
Sequence of Transcription factor Sp1 (Homo sapiens) (P08047 whole entry, looked up): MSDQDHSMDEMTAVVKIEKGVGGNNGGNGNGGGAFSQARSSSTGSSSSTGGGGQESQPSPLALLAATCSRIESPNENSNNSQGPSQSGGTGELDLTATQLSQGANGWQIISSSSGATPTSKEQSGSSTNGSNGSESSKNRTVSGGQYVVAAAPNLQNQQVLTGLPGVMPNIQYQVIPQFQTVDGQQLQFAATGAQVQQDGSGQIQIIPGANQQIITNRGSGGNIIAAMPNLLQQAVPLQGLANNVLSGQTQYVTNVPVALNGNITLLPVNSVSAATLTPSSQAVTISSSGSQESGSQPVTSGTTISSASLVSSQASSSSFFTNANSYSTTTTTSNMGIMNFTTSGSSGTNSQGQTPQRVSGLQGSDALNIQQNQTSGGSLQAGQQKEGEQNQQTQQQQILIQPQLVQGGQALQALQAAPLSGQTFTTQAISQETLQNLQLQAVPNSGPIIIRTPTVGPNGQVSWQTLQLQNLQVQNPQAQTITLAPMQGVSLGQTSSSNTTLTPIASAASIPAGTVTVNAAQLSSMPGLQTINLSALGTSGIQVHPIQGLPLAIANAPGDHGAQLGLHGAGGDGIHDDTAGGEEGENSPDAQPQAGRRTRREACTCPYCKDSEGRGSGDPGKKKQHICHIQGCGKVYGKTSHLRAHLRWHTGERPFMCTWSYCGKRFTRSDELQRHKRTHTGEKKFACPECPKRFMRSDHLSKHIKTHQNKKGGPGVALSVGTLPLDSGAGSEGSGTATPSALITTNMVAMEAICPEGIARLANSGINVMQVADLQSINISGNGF
Method in brief: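 Cells: HepG2, transiently transfected with cis-regulated multiplexed reporters. Exposure: 24 h. Detection: reporter transcripts amplified, fluorescently labeled, restriction-digested and sized by capillary electrophoresis. Analysis: bidirectional fit relative to DMSO.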

[6] = ATG_SREBP_CIS: Attagene CIS-FACTORIAL HepG2 Assay for human Sterol Regulatory Element Binding (SREBP) (AID 2282962); details: HepG2 Attagene cis-factorial SREBP reporter, mRNA; actives raise or lower the signal
Method in brief: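 Endogenous factor activity is measured in HepG2 through multiplexed reporter units under cis-element control. Following a 24 h incubation, reporter transcripts are reverse-transcribed, PCR-amplified and sized by capillary electrophoresis; activity is fitted in both directions relative to DMSO.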

[7] = target: Signal transducer and activator of transcription 3 (Homo sapiens) (UniProt P40763); test: ATG_STAT3_CIS: Attagene CIS-FACTORIAL HepG2 Assay for human Signal Transducer and Activator of Transcription 3 (STAT3) (AID 2282963); details: HepG2, Attagene cis-factorial STAT3 reporter transcription; actives raise or lower the signal
Sequence of Signal transducer and activator of transcription 3 (Homo sapiens) (P40763 whole entry, looked up): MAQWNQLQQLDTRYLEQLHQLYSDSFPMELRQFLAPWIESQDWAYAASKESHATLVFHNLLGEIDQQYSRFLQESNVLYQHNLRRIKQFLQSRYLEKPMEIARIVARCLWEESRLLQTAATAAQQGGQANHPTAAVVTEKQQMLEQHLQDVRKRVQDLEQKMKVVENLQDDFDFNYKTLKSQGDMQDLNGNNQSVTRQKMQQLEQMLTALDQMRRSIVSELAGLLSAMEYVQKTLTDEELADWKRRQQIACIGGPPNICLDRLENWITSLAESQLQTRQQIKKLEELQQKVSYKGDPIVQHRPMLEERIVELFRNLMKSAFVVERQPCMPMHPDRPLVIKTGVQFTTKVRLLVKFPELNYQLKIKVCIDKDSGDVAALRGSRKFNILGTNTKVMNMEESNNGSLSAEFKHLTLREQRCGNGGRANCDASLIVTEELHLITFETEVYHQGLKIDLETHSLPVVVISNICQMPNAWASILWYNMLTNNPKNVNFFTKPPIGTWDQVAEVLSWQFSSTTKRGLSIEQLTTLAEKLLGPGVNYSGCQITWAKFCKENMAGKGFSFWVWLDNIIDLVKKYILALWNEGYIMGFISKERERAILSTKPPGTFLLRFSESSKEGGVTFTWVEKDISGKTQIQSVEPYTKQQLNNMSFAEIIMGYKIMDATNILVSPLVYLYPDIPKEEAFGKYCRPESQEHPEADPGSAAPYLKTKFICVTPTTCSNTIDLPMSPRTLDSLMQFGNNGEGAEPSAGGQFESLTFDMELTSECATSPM
Method in brief: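 HepG2, MRTU-transfected, 24 h dosing. RNA → RT → PCR → FAM label → HpaI → CE. Bidirectional fit vs DMSO.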

[8] = ATG_TA_CIS: Attagene CIS-FACTORIAL HepG2 Assay for human TA Basal Promoter (AID 2282964); details: HepG2 Attagene CIS-factorial TA basal promoter reporter; actives raise or lower the signal
Method in brief: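 Transient MRTU transfection of HepG2 preceded 24 h compound exposure. Reporter mRNA levels were then read by RT-PCR with capillary electrophoresis, and this background-control endpoint was fitted bidirectionally to DMSO.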

[9] = ATG_TAL_CIS: Attagene CIS-FACTORIAL HepG2 Assay for human TAL Basal Promoter (AID 2282966); details: HepG2 Attagene cis-factorial TAL promoter reporter; actives raise or lower the signal;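 also: background control endpoint measuring basal TAL promoter reporter mRNA not a specific factor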
Method in brief: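 Human hepatoma HepG2 cells, transfected with promoter-regulated reporter units, were treated 24 h. Reporter transcript levels, measured through RT-PCR and capillary electrophoresis, were fitted for gain or loss relative to DMSO.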

[10] = ATG_TCF_b_cat_CIS: Attagene CIS-FACTORIAL HepG2 Assay for human T-Cell-Factor with beta-catenin (TCF/b-cat) (AID 2282965); details: HepG2 TCF/beta-catenin cis-reporter transcription, actives raise or lower the signal
Method in brief: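 In this cis-format system, transfected HepG2 cells report endogenous transcription factor activity. Readout after 24 h exposure is reporter transcript abundance from RT-PCR and capillary electrophoresis, analysed for gain or loss of signal versus DMSO.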

Measured: AC50

CN(C)CCCN(C)CCCN(C)C
active: [1] 25.6 µM
not listed: [10]
inactive: all other assays above

COc1ccc(C(=O)Nc2nc3ccccc3c(NCc3ccccc3)c2C#N)cc1
active: [1] 0.641 µM | [2] 1.68 µM | [6] 4.43 µM
not listed: [7]
inactive: all other assays above

CN(C)C(=O)NC1(c2ccccc2)CCN(CCC[C@]2(c3ccc(Cl)c(Cl)c3)CCCN(C(=O)c3ccccc3)C2)CC1
inactive: [4] | [8] | [10] | [9]
active: [1] 0.119 µM | [2] 4.58 µM | [3] 4.93 µM | [5] 4.73 µM | [6] 0.762 µM | [7] 4.4 µM

CC(COCC(C)OC(=O)c1ccccc1)OC(=O)c1ccccc1 (centres undefined)
active: [1] 35.3 µM
not listed: [7]
inactive: all other assays above

CCCCCCC(C=O)=Cc1ccccc1
active: [1] 25.2 µM and 15.7 µM | [2] 4.87 µM and 6.4 µM | [5] 129 µM and 60 µM | [6] 26.3 µM
inactive: [3] | [4] | [6] | [7] | [8] | [10] | [9]

C=CCc1ccc(OC)c(OC)c1
active: [1] 100 µM
inactive: all other assays above

CC(=O)OC1CC(C)OC(C)O1 (centres undefined)
inactive: all assays above

O=C1NC(=O)C(c2ccccc2)(c2ccccc2)N1
not listed: [7]
inactive: all other assays above

CC1=C(C)S(=O)(=O)CCS1(=O)=O
active: [2] 89.5 µM
inactive: all other assays above

COC(=O)CCC(=O)OC
inactive: all assays above

CN(C)CCCN1c2ccccc2Sc2ccc(Cl)cc21
active: [6] 6.99 µM | [10] 7.68 µM
inactive: all other assays above

NC1CCCCC1
not listed: [10]
inactive: all other assays above

CC(C)COC(=O)CCCCC(=O)OCC(C)C
not listed: [7]
inactive: all other assays above

NC=O
not listed: [7]
inactive: all other assays above

CCCCCCCC(=O)OC
not listed: [7]
inactive: all other assays above

CCCCOC(=O)CCCCC(=O)OCCCC
not listed: [10]
inactive: all other assays above

CCN(CC)CCOc1ccc(C(=C(Cl)c2ccccc2)c2ccccc2)cc1
inactive: [2] | [3] | [4] | [5] | [8] | [10] | [9]
active: [1] 945 nM [middle of 4 runs] | [3] 9.35 µM | [4] 13.6 µM | [6] 2.59 µM [middle of 4 runs] | [8] 11.2 µM | [9] 13.1 µM

Oc1ccccc1O
active: [3] 23.2 µM
inactive: all other assays above

C=CCCCCCCCCCCCC
not listed: [10]
inactive: all other assays above
